Measurements published in PubChem BioAssay AID1347165 (National Center for Advancing Translational Sciences (NCATS), 2019).
About 5,700 (2.6%) of roughly 220,000 compounds were called active. Another 18% or so got no clear call; they are omitted. The call rests on the fitted dose curve; in most records, active means well fitted inhibition curve with a large enough effect; inconclusive means small, poorly fitted or top-dose-only effect; inactive means no such curve, though single readings can be large or run the other way. What follows is part of a selection rich in actives, with near analogues and random picks from the rest.

Each compound was assayed against Lysine-specific demethylase 5B (Homo sapiens) (UniProt Q9UGL1) (assay: Primary screen for KDM5B Histone Demethylases FDH-coupled qHTS). Conditions: FDH-coupled NADH fluorescence (FDH is formaldehyde dehydrogenase); series mostly up to 57.7 µM; activity change, negative = inhibition: at the top concentration.
Method in brief: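 Coupled FDH/NAD⁺ fluorescence readout. KDM5BΔAP 200 nM final; compound titration, 10 min RT preincubation; substrate mix 12.5 µM H3K4me3, 25 µM 2-OG, 50 µM Fe(II), 100 µM ascorbate, 0.25 mM NAD⁺, 0.25 U/mL FDH; ΔRFU over 30 min.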
Further: nearly all actives have a fitted effect of over 70% in size.
Potency means the concentration at half of the fitted maximal effect.
Wherever activity change, negative = inhibition is given: 0% is about no effect.

Sequence of Lysine-specific demethylase 5B (Homo sapiens) (Q9UGL1 whole entry, looked up): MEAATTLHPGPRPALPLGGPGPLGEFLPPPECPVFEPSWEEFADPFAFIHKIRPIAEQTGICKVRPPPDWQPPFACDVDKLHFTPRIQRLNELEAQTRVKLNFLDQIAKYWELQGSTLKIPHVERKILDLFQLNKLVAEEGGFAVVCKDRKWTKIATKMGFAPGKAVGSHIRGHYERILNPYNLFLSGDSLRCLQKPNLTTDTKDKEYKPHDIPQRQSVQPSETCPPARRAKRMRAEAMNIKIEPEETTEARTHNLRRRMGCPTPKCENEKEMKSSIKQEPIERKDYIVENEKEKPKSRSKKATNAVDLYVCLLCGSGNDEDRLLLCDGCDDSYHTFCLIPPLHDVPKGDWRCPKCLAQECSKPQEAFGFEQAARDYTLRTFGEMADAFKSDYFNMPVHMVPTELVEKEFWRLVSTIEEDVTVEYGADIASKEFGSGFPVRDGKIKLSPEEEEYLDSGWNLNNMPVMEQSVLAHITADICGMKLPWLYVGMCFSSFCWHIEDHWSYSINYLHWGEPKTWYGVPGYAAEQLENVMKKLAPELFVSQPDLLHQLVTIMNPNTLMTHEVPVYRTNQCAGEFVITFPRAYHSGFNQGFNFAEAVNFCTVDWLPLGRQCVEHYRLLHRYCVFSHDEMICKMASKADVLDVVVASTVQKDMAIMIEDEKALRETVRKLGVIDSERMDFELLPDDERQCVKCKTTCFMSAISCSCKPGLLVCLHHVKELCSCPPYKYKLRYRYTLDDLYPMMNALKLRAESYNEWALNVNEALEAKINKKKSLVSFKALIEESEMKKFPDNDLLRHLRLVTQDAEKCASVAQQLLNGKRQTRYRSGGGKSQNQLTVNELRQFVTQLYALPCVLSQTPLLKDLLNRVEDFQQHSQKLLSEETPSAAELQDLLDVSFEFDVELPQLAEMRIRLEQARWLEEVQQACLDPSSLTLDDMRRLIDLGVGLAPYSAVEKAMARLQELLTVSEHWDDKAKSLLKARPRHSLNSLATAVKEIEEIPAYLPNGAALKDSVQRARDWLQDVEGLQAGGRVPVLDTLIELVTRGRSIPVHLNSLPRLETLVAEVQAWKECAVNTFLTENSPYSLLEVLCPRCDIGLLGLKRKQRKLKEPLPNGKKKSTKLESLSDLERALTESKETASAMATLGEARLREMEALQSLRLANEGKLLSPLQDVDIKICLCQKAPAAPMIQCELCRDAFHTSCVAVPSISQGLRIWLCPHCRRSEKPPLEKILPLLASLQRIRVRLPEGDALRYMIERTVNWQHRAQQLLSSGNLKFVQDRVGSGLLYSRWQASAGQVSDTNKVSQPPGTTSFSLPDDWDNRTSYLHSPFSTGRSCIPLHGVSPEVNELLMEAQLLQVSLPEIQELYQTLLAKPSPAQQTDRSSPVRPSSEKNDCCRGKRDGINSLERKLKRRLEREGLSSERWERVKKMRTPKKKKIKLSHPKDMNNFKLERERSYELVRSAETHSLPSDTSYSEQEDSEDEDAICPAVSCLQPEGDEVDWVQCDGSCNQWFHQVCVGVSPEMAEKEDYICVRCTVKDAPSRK

Row | Compound | activity change, negative = inhibition | Potency
1 | CC(C)NS(=O)(=O)c1ccc(OCC(=O)NC2CCCCCC2)cc1 | 16.2% (inactive) | –
2 | O=C(c1nc2c(o1)CCN(Cc1ccccc1F)CC2)N1CCOCC1 | -4.96% [at 86.2 µM] (inactive) | –
3 | COc1ccc(-c2ccnc(-c3nnc(C)n3C3CCN(C)CC3)c2)cc1OC | – | 31.6 µM (active)
4 | COc1ccc(CNc2nc(-c3ccc(Cl)cc3)nn2S(=O)(=O)c2ccc(C)cc2)cc1 | 3.11% (inactive) | –
5 | O=C(NCc1ccc(Cl)nc1)c1cn2c(n1)CN(C(=O)c1cccnc1)CC2 | -15.4% [at 115 µM] (inactive) | –
6 | O=C(NCc1ccnc2[nH]ccc12)c1ccc(F)cc1 | – | 35.5 µM (active)
7 | NC(=O)c1ccc(NC(=O)CCc2ncc(-c3ccc(F)cc3)o2)cc1 | -4.37% (inactive) | –
8 | O=C(Nc1cccc(S(=O)(=O)N2CCCC2)c1)c1cccc2cccnc12 | -3.61% (inactive) | –
9 | CCC(C)NC(=O)c1ccc(NC(=O)CC2SC(N3CCCCC3)=NC2=O)cc1 (centres undefined) | 18.7% (inactive) | –
10 | Cc1cc(S(=O)(=O)c2cc3cc(F)cc(F)c3oc2=O)ccc1F | -3.98% (inactive) | –
11 | Cc1ccc(-c2nc(C#N)c(NCCCn3ccnc3)o2)cc1 | 299% (inactive) | –
12 | CC(=O)N1CCN(Cc2cc(F)ccc2Cl)CC(O)C1 (centres undefined) | -20.1% (inactive) | –
13 | CCC(C(=O)Nc1ccc2c(c1)CN(Cc1cc(F)cc(F)c1)C(=O)CO2)c1ccccc1 (centres undefined) | -6.69% (inactive) | –
14 | CCCCC(c1nnnn1CS(=O)(=O)c1ccc(C)cc1)N1CCC(C(N)=O)CC1 (centres undefined) | 13.2% (inactive) | –
15 | O=C(NCC1CC1)c1nc2c(o1)CCN(Cc1cccc(F)c1F)CC2 | -26.9% [at 86.2 µM] (inactive) | –
16 | Cc1ccc2c(c1)-c1c(cnn1CC(=O)N(C)c1ccccc1Cl)CO2 | -4.49% (inactive) | –
17 | COc1cccc(-c2cc(C(=O)NCc3cc(C)on3)c3c(c2)N(C)CCO3)c1OC | – | 28.2 µM (active)
18 | CCCNc1ccc2nnc(C)n2n1 | -29.1% (inactive) | –
19 | Cc1nc(C)c(C(=O)C2=C(O)C(=O)N(CCN3CCOCC3)C2c2ccc(C(C)(C)C)cc2)s1 (centres undefined) | -23% (inactive) | –
20 | O=c1oc2ccccc2cc1-c1nc(-c2ccc(F)cc2)no1 | 6.44% (inactive) | –
21 | C=CCn1c(COc2cc(C)c(Cl)c(C)c2)n[nH]c1=S | -9.76% (inactive) | –
22 | CC(C)(O)CCc1cccc(C(=O)NC2CCN(c3ncccc3C#N)CC2)c1 | – | 22.4 µM (active)
23 | CCC(C(=O)Nc1ccc(F)cc1F)n1nc(-c2ccc(C)cc2)ccc1=O (centres undefined) | 3.04% (inactive) | –
24 | Cc1cn2nc(C(=O)Nc3cc(F)cc(F)c3)cc2c(N(C)Cc2ccccc2)n1 | – | 25.1 µM (active)
25 | O=C(O)COc1ccc2c(=O)c(Oc3ccc(Cl)cc3)coc2c1 | -20.5% (inactive) | –
26 | Cc1cc(C)cc(C(=O)NC2CCN(c3cnn(C)c(=O)c3)CC2)c1 | -4.03% (inactive) | –

Row | Compound | activity change, negative = inhibition | Potency
27 | COc1ccc2cc(C(=O)N3CCC(C(C)C(=O)NCCCN4CCCC4)CC3)[nH]c2c1 (centres undefined) | 13.5% (inactive) | –
28 | CC1(C(=O)NCc2ccc3c(c2)OCO3)CCc2cnc(NCc3ccccc3)nc21 (centres undefined) | – | 25.1 µM (active)
29 | O=C(Nc1ccc(C(=O)N2CCOCC2)cc1)Nc1cccc(C(F)(F)F)c1 | 31.3% (inactive) | –
30 | CCc1c(C)sc(NC(=O)c2cccc(Br)c2)c1C#N | -22.5% (inactive) | –
31 | CN(c1ccccc1)S(=O)(=O)c1ccc(NC(=O)COc2ccccc2)cc1 | 18.6% (inactive) | –
32 | CCCn1c(=O)n(CC(=O)Nc2ccc(C)c(F)c2)c(=O)c2c1nc(C)n2CCOC | -4.01% (inactive) | –
33 | Cc1ccccc1NC(=S)NNC=O | 26.2% (inactive) | –
34 | CC(=O)Nc1ccc(SCC(=O)N(Cc2nc3ccccc3c(=O)[nH]2)CC2CCCO2)cc1 (centres undefined) | 1.89% (inactive) | –
35 | CC(C)C(NC(=O)Cc1ccc(N2CCCC2=O)cc1)c1nc2ccccc2[nH]1 (centres undefined) | 0.833% (inactive) | –
36 | O=[N+]([O-])c1ccccc1CN1C[C@H](O)C[C@H]1c1nc(-c2ccc(F)cc2)no1 | – | 25.1 µM (active)
37 | O=C(CSc1nccn1Cc1ccc(Cl)cc1)NCc1ccccc1 | -11.1% (inactive) | –
38 | O=C(NC1C[C@H]2CC[C@@H](C1)N2S(=O)(=O)c1ccc2c(c1)OCCO2)c1ccc(F)cc1 (some centres undefined) | 3.96% (inactive) | –
39 | CC(C)CC(=O)N1CCCN(c2nnc3ccccn23)CC1 | – | 25.1 µM (active)
40 | COc1ccccc1C(=O)N1CCC2(C1)C(=NC1CCCC1)NC(=O)N2c1cccnc1 (centres undefined) | 9.75% [at 115 µM] (inactive) | –
41 | O=c1cc(-c2ccccn2)oc2c(-c3ccccc3F)nccc12 | – | 17.8 µM (active)
42 | Cc1nnn2c(C(=O)NC3CC3)cccc12 | – | 35.5 µM (active)
43 | COc1cccc(CNC(=O)Cn2c(N(C)Cc3ccccc3)nc(C)cc2=O)c1OC | -11.1% (inactive) | –
44 | Cc1cc(NC(=O)Nc2c(C3=CCCCC3)c(C)nn2C)ccc1Br | -2.95% (inactive) | –
45 | COc1cc(-c2ccnc3nc(C4CC4)nn23)cc(OC)c1OC | – | 17.8 µM (active)
46 | O=C(c1cc2ccccc2oc1=O)N1CCC(Cc2ccccc2)CC1 | 7.13% (inactive) | –
47 | COc1ccc2[nH]c3c(c2c1)CCNC31CCN(C(=O)c2ccccc2)CC1 | -16.7% (inactive) | –
48 | COC(=O)[C@@H]1Cc2ncn(Cc3ccccc3)c2CN1C(=O)CC(C)(C)C | 12.1% [at 86.2 µM] (inactive) | –
49 | CSCC[C@H](NC(=O)CSc1cc(Cl)ccc1Cl)c1nc2ccccc2[nH]1 | 4.03% (inactive) | –
50 | CCCn1nc(C(=O)OCC(=O)N2CCc3ccccc32)c2ccccc2c1=O | 24.1% (inactive) | –
51 | O=C(NC1CCN(c2nc3ncccc3o2)CC1)c1ccc(F)cc1 | – | 35.5 µM (active)
52 | CN(C)CCNC(=O)c1nc2nc(-c3ccccc3)c(-c3cccc(F)c3)cc2n1C | -5860% [at 86.2 µM] (inactive) | –

Row | Compound | activity change, negative = inhibition | Potency
53 | Cc1ccc2[nH]cc(CCNC(=O)c3ccccc3C)c2c1 | 6.05% (inactive) | –
54 | CN1CCc2c([nH]c3ccccc23)C12CCN(C(=O)c1nccc3ccccc13)CC2 | 1.36% (inactive) | –
55 | COCC(=O)Nc1ccc2c(c1)CN(Cc1ccccc1F)C(=O)C(C)O2 (centres undefined) | -4.01% (inactive) | –
56 | COCCNC(=O)c1cnc2n[nH]c(-c3ccccc3OC)c2n1 | -15.1% [at 86.2 µM] (inactive) | –
57 | Cc1ncsc1C(=O)NCc1ccc(N2CCCCCC2)nc1 | 11.7% (inactive) | –
58 | CCCS(=O)(=O)N1CCC2(CC1)C(OC)C(=O)N2CC1CC1 (centres undefined) | 23.4% (inactive) | –
59 | CC(C)c1ccc(C(=O)OC2CCOC2=O)cc1 (centres undefined) | 17.3% (inactive) | –
60 | O=[S+]([O-])(Nc1cccnc1)c1ccc2c(c1)OCCN(Cc1ccc(F)cc1)C2 | 4.51% [at 86.2 µM] (inactive) | –
61 | CN(C)CCNC(=O)C[C@@H]1c2nc(NC(=O)c3ccc(C(C)(C)C)cc3)sc2C[C@@H]2[C@](C)(CO)[C@H](O)CC[C@]21C | 0.551% (inactive) | –
62 | CC(C)n1nc(C(=O)Nc2ccc(Nc3ccccc3)cc2)c2ccccc2c1=O | 5.18% (inactive) | –
63 | COC(=O)CNC(=O)CNC(=O)c1nn(-c2ccc(OC)cc2)c(=O)c2ccccc12 | -5.61% (inactive) | –
64 | COc1ccccc1Cc1nnc(NC(=O)c2cccc(NC(=O)c3ccccc3)c2)s1 | -7.98% (inactive) | –
65 | COc1ccc(S(=O)(=O)N2CCCC(C(=O)NCCCn3ccnc3)C2)cc1OC (centres undefined) | 15.5% (inactive) | –
66 | COc1ccc(-c2[nH]nc3ncc(-c4cn[nH]c4)nc23)cc1F | -28.7% [at 86.2 µM] (inactive) | –
67 | Cc1ccc2c(C(=O)O)cc(NC(=O)C(C)C)cc2n1 | – | 20 µM (active)
68 | Cn1c(=O)c2c(nc(NCc3cccs3)n2Cc2ccc(F)cc2)n(C)c1=O | 12.8% (inactive) | –
69 | COc1ccc(CC(=O)NC[C@@H]2C=C(C)[C@H](Cc3nc4ccncc4[nH]3)C[C@H]2C(C)C)cc1 | -10.4% (inactive) | –
70 | Cc1cc(C)n(CC(=O)N2CCCC3(C2)Nc2cccnc2NC3=NC2CCCC2)n1 (centres undefined) | – | 28.2 µM (active)
71 | COc1cccc(-c2cc(C3CCN(C(=O)Nc4ccccc4Cl)CC3)[nH]n2)c1 | -21.3% (inactive) | –
72 | COc1ccc(-c2[nH]ncc2CN2CCCC(C(=O)NCc3ccccc3)CCNC(=O)CC2)cc1 (centres undefined) | -19.8% (inactive) | –
73 | Cc1ccc2cc(C(=O)NCc3ccc(N4CCCC4)nc3)c(C)nc2c1 | -7.88% (inactive) | –
74 | CONC(=O)Cc1ccc(OC)cc1 | 15.6% (inactive) | –
75 | COCCOc1ccnc(-c2noc([C@@H]3CCCN3Cc3ccc(Cl)cc3)n2)c1 | -11.4% [at 86.2 µM] (inactive) | –
76 | O=C1CCN(C(=O)c2nccc3ccccc23)CCOCCN1 | -7.83% (inactive) | –
77 | O=C(NCc1nnc2c(-c3nc(C4CC4)no3)cccn12)c1cccnc1 | – | 25.1 µM (active)
78 | CN(C)C(=O)c1nc(-c2ccc(Cl)cc2Cl)c2cnccn12 | – | 100 µM (active)

Row | Compound | activity change, negative = inhibition | Potency
79 | CCOC(=O)N1CCN(Cc2cc(=O)oc3ccc(C)cc23)CC1 | -1.64% (inactive) | –
80 | CC(C)(C)c1ccc(C(=O)NN=C2CCCCC2)cc1 | 27.1% (inactive) | –
81 | COc1ccc(NC(=O)CSCc2ccc(F)cc2Cl)cc1 | 2.87% (inactive) | –
82 | CCOc1ccc(NC(=O)CSc2nc3c(c(=O)[nH]2)CN(Cc2ccc(Cl)cc2)CC3)cc1 | -4.81% (inactive) | –
83 | Cc1c(C)[n+](=O)c2ccccc2n1[O-] | -2.24% (inactive) | –
84 | Cc1ccc(OCC(=O)Nc2ccc3oc(=O)ccc3c2)cc1C | -15.1% (inactive) | –
85 | C=CCN(C)C(=O)[C@@H](C)C1CC[C@@]2(C)Cc3sc(Nc4c(Cl)cccc4Cl)nc3[C@@H](C)[C@@H]2[C@H]1O (some centres undefined) | -26.3% (inactive) | –
86 | COc1cccc(-c2cn3c(n2)NCCC3)c1 | – | 25.1 µM (active)
87 | O=C(CSc1ncc(-c2ccc(Cl)cc2)o1)Nc1ccc(F)cc1 | 5.5% (inactive) | –
88 | FC(F)(F)c1cccc(-c2cc(C3=CCOCC3)c3cncn3c2)c1 | – | 35.5 µM (active)
89 | Cc1ccc(C(=O)N2CC[C@H](CO)[C@H](NC(=O)C3CC3)C2)cn1 | -23.3% (inactive) | –
90 | COc1cccc(NC(=O)COc2cc(C)cc3oc(=O)cc(C)c23)c1 | -1.19% (inactive) | –
91 | COCCN1C(=O)C(O)=C(C(=O)c2ccc(C)o2)C1c1ccc(O)c(OC)c1 (centres undefined) | -14.1% (inactive) | –
92 | CC(O)CNC(=O)c1ccc(-c2ncc3cnc(C4=CCOCC4)cn23)cc1 (centres undefined) | – | 35.5 µM (active)
93 | O=C(c1ccccc1F)N1CCC2(CC1)C(=O)NN=C2C1CC1 | 7.64% [at 86.2 µM] (inactive) | –
94 | O=C(Nc1c(F)cccc1F)c1cc(-c2ccccn2)nc2ccccc12 | -7.6% (inactive) | –
95 | Cc1ccc(NC(=O)c2ccc(F)cc2Cl)nc1 | -6.56% (inactive) | –
96 | Cc1nn2c(c1-c1ccccc1N1CCCC1)N(C(=O)c1ccn(C)n1)CCC2 | – | 7.94 µM (active)
97 | Cc1nn(-c2ccc(C(C)C)cc2)c(C)c1[C@@H]1C=C[C@@H](NC(=O)Nc2ccccc2)C1 | 1.7% [at 86.2 µM] (inactive) | –
98 | CCc1ccc(OCC(=O)Nc2ccc(S(=O)(=O)NC(C)(C)C)cc2)cc1 | -20.3% (inactive) | –
99 | CN1CCN(c2oc(-c3ccccc3)nc2S(=O)(=O)c2ccc3c(c2)OCCO3)CC1 | 13.1% (inactive) | –
100 | CC(=O)Nc1ccc(S(=O)(=O)Nc2c(NC3CCCC3)c3ccccc3oc2=O)cc1 | 13.6% (inactive) | –
101 | O=C(Cn1ccn2nc(-c3ccc(F)cc3)c(CO)c2c1=O)NC1CCCC1 | -16.7% (inactive) | –
102 | COc1cccc(NC(=O)Nc2cc(-c3nc4ccccc4o3)ccc2OC)c1 | -15% (inactive) | –
103 | COc1ccccc1NC(=O)CSC1=Nc2ccccc2C2=NC(CC(=O)NCc3cccs3)C(=O)N12 (centres undefined) | -5.93% (inactive) | –
104 | c1cc(N2CCOCC2)ccc1-c1cc(-c2cn[nH]c2)c2cncn2c1 | – | 28.2 µM (active)
